Experimental findings from PubChem BioAssay are described below.

One assay addresses Albumin (Bos taurus) (UniProt P02769). In words: bovine serum albumin binders on microarray, profiling panel, artefact control for SMM control protein annotation, biochemical, small-molecule microarray, Alexa647 label, 635/667 nm fluorescence (AID 1118).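 Further: score merges 667 nm emission intensity and signal-to-noise per printed compound spot.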 To be noted: BSA-A647 binding, fluorescence 635 nm, higher = more signal.
A short description of assay [1]: small-molecule microarray binders of probe aXIP, primary screen, biochemical, NeuroSMM set, 635/667 nm fluorescence (AID 1119).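 Further: probe is the protein aXip251-270 applied at 1 µg/mL to compound-printed slides; binding of probe to printed compounds measured as 667 nm fluorescence plus signal to noise.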 To be noted: higher = more signal, called active from +8 up or from −8 down.
Assay [2] is described as follows: small-molecule binders of probe aNOTCH3, primary screen, biochemical, small-molecule microarray, 635/667 nm fluorescence (AID 1120).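 Further: probe is a biotin-tagged antibody raised against NOTCH3 rather than NOTCH3 protein; score merges spot fluorescence near 667 nm with spot signal to noise.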 To be noted: higher = more signal.
A short description of assay [3]: small-molecule binders of probe aNOTCH2, primary screen, biochemical, small-molecule microarray, 635/667 nm fluorescence (AID 1121).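 Further: score merges feature fluorescence read at 667 nm with its signal to noise.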 To be noted: higher = more signal.
The target in assay [4] is Carbonic anhydrase 2 (Homo sapiens) (UniProt P00918). Description: CAII small-molecule binders, profiling panel, biochemical, small-molecule microarray, Alexa647-labelled CAII (AID 1122). To be noted: CAII-A647 binding fluorescence, higher = more signal.
A short description of assay [5]: COS7 lysate on small-molecule microarray, probe aHis, 635 nm (AID 1123).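 Further: z-score combines 667nm fluorescence intensity with signal-to-noise per printed compound spot.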 To be noted: COS7 cell lysate, fluorescence, higher = more signal.
Assay [6] is described as follows: compound binding in COS7 lysate, probe aLAP1, primary screen, cell lysate, small-molecule microarray (AID 1124).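 Further: lysate comes from COS7 cells expressing LAP1 and is applied at 0.3 µg/mL; score merges spot fluorescence near 667 nm with signal-to-noise over triplicate slides.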 To be noted: probe aLAP1, fluorescence, higher = more signal.
Another assay deals with Sam68 (KHDRBS1). In words: Sam68 small-molecule binders, primary screen, biochemical, small-molecule microarray, 635 nm fluorescence (AID 1125).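 Further: score merges 667 nm channel intensity with signal to noise over triplicate slides.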 To be noted: small-molecule microarray binding, higher = more signal.
Assay [7] has as its system Chordin-like protein 2 (CHRDL2). In words: CHRDL2 small-molecule binders, primary screen, biochemical, small-molecule microarray, 635 nm fluorescence (AID 1126).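 Further: printed compound slides probed with Chrdl2 protein at 4 µg/mL for 1 h at 4 C; score merges 667 nm emission intensity with signal to noise over three replicate slides.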 To be noted: small-molecule microarray binding, fluorescence 635 nm; higher = more signal.
In assay [8] the target is Concanavalin-A (Canavalia ensiformis) (UniProt P02866). In words: ConA small-molecule binders, primary screen, artefact control for SMM control protein annotation, biochemical, small-molecule microarray, Alexa647 label, 635 nm (AID 1127).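 Further: z combines 667 nm emission intensity with signal-to-noise across three replicate slides.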 To be noted: ConA-A647 binding fluorescence, higher = more signal.
Assay [9] is described as follows: anti-His antibody binders, primary screen, artefact control for SMM control protein annotation, biochemical, small-molecule microarray, 635 nm fluorescence (AID 1128).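 Further: score merges feature fluorescence with signal-to-noise for each printed compound spot.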 To be noted: anti-His Alexa647 antibody binding, higher = more signal.
Assay [10] deals with Human papillomavirus type 1a E7 protein (residues 1-88). In words: HPV1a E7 small-molecule binders, primary screen, biochemical, small-molecule microarray, residues 1-88, 635 nm (AID 1129). To be noted: small-molecule microarray binding, fluorescence 635 nm; higher = more signal.
Assay [11] concerns the target Focal adhesion kinase 1 (Homo sapiens) (UniProt Q05397). In words: small-molecule microarray binders of FAK, primary screen, biochemical, 635/667 nm fluorescence, BSA, DTT (AID 1130).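 Further: composite of spot emission at 667 nm and signal to noise over triplicate slides.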 To be noted: PTK2 binding, 635 nm fluorescence, higher = more signal.
The subject of assay [12] is Fibrinogen (Alexa647-labelled). Description: fibrinogen binders on compound microarrays, profiling panel, artefact control for SMM control-protein annotation, biochemical, small-molecule microarray, 635/667 nm fluorescence (AID 1131).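 Further: z-score merges 667 nm fluorescence with per-spot signal-to-noise over triplicate slides.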 To be noted: fibrinogen-A647 binding fluorescence, higher = more signal.
Assay [13] concerns the target Follistatin (Homo sapiens) (UniProt P19883). Description: follistatin binders on small-molecule microarrays, primary screen, biochemical, small-molecule microarray, 635/667 nm fluorescence (AID 1132). To be noted: FST binding, 635 nm fluorescence, higher = more signal.
Assay [14] has as its target Fibroblast growth factor 2 (Homo sapiens) (UniProt P09038). Description: FGF2 binders on small-molecule microarrays, primary screen, biochemical, small-molecule microarray, 635/667 nm fluorescence (AID 1133). To be noted: small-molecule microarray binding, FGF2, fluorescence 635/667; higher = more signal.
Assay [15] in a line: mitochondrial membrane potential change in A549 cells, profiling panel, cell-based, JC-1 fluorescence, basal, 24 h, 100 nL (AID 1138).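 Further: A549 lung adenocarcinoma cells under basal conditions with no added stimulus; test concentration not given here.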 To be noted: higher = more signal.
The test system of the next assay is Lefty1. In words: Lefty1 binders on small-molecule microarrays, primary screen, biochemical, small-molecule microarray, 635/667 nm fluorescence (AID 1139). To be noted: small-molecule microarray binding, fluorescence 635/667; higher = more signal.
Assay [16] deals with wheat germ agglutinin (Triticum aestivum), Alexa647-labelled. In words: wheat germ agglutinin binders on compound microarrays, profiling panel, artefact control for SMM control-protein annotation, biochemical, small-molecule microarray, 635/667 nm fluorescence (AID 1140).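 Further: score merges 667 nm feature emission with signal to noise over triplicate slides.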 To be noted: WGA-A647 binding, 635 nm fluorescence, higher = more signal.
For assay [17], the target named is Luciferin 4-monooxygenase (Photinus pyralis) (UniProt P08659). Description: firefly luciferase enzyme inhibitors, primary screen, biochemical, luminescence, purified enzyme, 2006 set (AID 1141).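 Further: cell-free assay with purified firefly luciferase at 100 ng per well in PBS; test concentration not given here.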 To be noted: SteadyGlo luminescence, 30 min, higher = more signal, called active from +8 up or from −8 down.

Each structure is given as a SMILES string. The source made the active and inactive calls.

Sequence of Focal adhesion kinase 1 (Homo sapiens) (Q05397 whole entry, looked up): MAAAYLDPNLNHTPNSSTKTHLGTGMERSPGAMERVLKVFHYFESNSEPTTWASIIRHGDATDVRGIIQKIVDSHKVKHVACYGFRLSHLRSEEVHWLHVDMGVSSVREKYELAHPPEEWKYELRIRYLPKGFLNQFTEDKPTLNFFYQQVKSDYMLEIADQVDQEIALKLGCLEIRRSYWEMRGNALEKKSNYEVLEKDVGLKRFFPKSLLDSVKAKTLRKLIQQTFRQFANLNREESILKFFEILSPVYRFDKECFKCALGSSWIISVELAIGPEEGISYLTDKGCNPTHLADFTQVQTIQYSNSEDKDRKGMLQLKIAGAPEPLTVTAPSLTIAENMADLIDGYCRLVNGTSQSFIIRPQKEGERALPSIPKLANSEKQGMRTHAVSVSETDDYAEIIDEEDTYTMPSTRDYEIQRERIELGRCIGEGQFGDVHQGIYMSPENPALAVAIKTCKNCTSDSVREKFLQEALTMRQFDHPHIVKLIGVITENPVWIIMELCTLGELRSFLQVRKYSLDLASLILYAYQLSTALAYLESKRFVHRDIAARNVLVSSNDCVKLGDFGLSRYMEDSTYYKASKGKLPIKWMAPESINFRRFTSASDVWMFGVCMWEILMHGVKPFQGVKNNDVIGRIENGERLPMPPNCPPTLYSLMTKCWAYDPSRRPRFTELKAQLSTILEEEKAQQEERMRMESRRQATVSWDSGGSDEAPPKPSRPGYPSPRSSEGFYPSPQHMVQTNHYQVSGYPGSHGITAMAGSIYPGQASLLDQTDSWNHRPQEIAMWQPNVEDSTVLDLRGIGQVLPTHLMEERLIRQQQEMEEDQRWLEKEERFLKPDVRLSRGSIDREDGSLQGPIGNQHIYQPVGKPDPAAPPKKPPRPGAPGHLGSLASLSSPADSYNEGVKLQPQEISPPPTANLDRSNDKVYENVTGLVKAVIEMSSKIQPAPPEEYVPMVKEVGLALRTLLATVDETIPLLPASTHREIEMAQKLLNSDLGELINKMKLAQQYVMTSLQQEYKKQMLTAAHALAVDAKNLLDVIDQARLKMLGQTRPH
Sequence of Albumin (Bos taurus) (P02769 whole entry, looked up): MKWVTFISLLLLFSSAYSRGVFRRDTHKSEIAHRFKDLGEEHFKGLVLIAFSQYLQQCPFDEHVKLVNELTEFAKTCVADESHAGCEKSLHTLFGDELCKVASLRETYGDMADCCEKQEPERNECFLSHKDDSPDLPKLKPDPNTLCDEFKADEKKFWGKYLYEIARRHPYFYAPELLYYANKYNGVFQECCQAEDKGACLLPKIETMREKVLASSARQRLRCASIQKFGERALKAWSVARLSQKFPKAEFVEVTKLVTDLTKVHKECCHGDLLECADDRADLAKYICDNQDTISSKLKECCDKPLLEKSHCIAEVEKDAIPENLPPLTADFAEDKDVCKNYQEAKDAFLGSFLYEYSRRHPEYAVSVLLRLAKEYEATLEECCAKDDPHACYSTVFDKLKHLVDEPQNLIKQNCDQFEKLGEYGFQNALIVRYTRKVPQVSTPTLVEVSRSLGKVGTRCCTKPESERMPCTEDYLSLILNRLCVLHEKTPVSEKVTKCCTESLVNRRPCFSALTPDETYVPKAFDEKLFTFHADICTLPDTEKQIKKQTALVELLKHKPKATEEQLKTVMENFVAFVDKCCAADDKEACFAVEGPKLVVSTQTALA
Sequence of Concanavalin-A (Canavalia ensiformis) (P02866 whole entry, looked up): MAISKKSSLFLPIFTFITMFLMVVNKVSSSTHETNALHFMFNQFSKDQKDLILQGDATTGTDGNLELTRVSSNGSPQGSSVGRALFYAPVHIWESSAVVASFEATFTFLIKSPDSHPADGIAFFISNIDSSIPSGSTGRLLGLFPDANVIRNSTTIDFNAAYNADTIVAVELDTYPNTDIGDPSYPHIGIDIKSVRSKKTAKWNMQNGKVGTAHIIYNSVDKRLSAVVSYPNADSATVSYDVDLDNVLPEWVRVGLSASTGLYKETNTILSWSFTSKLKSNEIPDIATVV
Sequence of Fibroblast growth factor 2 (Homo sapiens) (P09038 whole entry, looked up): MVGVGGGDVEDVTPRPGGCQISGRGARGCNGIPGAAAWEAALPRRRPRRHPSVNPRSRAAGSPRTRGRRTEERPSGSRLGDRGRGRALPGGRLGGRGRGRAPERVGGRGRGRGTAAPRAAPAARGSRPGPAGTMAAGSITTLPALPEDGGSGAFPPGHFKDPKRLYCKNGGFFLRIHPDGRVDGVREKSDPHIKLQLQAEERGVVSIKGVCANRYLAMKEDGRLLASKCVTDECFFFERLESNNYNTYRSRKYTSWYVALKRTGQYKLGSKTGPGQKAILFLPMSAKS
Sequence of Follistatin (Homo sapiens) (P19883 whole entry, looked up): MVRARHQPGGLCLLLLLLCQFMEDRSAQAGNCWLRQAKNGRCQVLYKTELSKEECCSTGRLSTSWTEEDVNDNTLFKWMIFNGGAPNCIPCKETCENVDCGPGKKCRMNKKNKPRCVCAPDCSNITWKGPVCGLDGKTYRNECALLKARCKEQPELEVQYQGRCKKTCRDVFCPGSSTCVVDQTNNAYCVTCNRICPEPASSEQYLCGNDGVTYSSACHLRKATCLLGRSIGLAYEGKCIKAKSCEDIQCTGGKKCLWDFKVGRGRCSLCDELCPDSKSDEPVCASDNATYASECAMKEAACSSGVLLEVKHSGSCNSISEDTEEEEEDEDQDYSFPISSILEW
Sequence of Luciferin 4-monooxygenase (Photinus pyralis) (P08659 whole entry, looked up): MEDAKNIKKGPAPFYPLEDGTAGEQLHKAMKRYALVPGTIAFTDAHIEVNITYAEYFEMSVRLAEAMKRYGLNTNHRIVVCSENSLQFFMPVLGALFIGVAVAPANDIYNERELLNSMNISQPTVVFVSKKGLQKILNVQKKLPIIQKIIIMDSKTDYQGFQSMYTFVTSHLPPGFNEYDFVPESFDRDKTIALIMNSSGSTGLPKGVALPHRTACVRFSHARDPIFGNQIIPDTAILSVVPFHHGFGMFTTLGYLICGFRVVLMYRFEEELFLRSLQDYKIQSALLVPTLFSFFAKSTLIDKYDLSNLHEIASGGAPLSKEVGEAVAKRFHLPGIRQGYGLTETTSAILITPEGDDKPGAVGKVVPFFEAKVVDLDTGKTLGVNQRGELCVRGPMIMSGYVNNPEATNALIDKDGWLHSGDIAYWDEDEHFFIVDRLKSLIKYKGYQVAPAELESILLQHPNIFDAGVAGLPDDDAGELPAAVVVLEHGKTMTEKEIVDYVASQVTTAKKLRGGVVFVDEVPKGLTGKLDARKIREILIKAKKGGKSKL

On to `C=CCC(OC(C)=O)[C@@H]1[C@@H](N(Cc2ccc(-c3cccc(C(F)(F)F)c3)o2)C(=O)c2ccc(C)cc2)c2cc(OCCCO)ccc2N1C(=O)Cc1ccc2ccccc2c1` (stereo not given in full), for which the composite z-score with Albumin (Bos taurus) was -0.257; in assay [2], -0.0702; in assay [3], -0.153; in assay [4], -0.253; in [5] it was -0.275; in assay [6], -0.472. In addition, the composite z-score in the assay with Sam68 (KHDRBS1) is -2.05; in assay [7], 0.264; in assay [8], -0.594; in assay [9] it was 0.357; in assay [10] it was -1.49; in [11], 0.0103. The composite z-score in [12] was 0.658; in assay [13] it was 0.107; in assay [14], -0.358; with Lefty1, -0.454; in assay [16], 0.234. For the same compound, the composite Z-score in [1] was 0.421 (inactive). Further, the z-score in assay [15] is 0.71; in assay [17] it was -0.453 (inactive).
Regarding `C=C(/C(=C/C[C@H](OC(C)=O)c1ccc(CO)o1)c1cc(C(=O)OC)ccc1OC)C(C)C`, the composite z-score with Albumin (Bos taurus) is 0.222; in [2], -0.0328; in assay [3], -0.148; in assay [4] it was 0.646; in assay [5], 0.356; in assay [6], -0.185. Further, the composite z-score in the assay with Sam68 (KHDRBS1) is 0.271; in assay [7] it was -0.649; in [8], -0.237; in assay [9] it was -0.978; in [10], -0.184; in assay [11], -0.0384. The composite z-score is -1.25 in [12]; 0.467 in assay [13]; 0.539 in assay [14]; 0.864 in the assay on Lefty1; -1.24 in assay [16]. In assay [1], the composite Z-score was 0.72 (inactive). The z-score was -0.483 in [15] and -1.33 (inactive) in assay [17].
As for `C=C(C(=O)CC[C@@H](OC(=O)c1cccnc1)c1ccccc1OCCO)C(C)C`, the composite z-score with Albumin (Bos taurus) was 0.116; in assay [2], 0.0909; in [3], -0.092; in [4], 0.638; in [5] it was 0.206; in assay [6], 1.51. For the same compound, the composite z-score in the assay on Sam68 (KHDRBS1) was 0.489; in assay [7], 0.411; in assay [8], -0.67; in assay [9], -0.242; in assay [10], 0.131; in [11], -0.0995. For the same compound, the composite z-score in assay [12] was 0.0673; in [13], 0.719; in assay [14], 0.647; with Lefty1 it was 1.23; in [16], 0.486. Also, the composite Z-score in assay [1] was 0.59 (inactive). For the same compound, the z-score was -0.102 in assay [15] and -0.484 (inactive) in assay [17].
With `C=C[C@@H](COC(=O)OC(C)(C)C)N(Cc1ccc(OC)cc1)S(=O)(=O)c1ccc(Br)cc1`, the composite z-score with Albumin (Bos taurus) is -0.0125; in assay [2], 0.185; in [3], -0.154; in assay [4], -0.0303; in assay [5], 0.456; in [6] it was -0.024. Moreover, the composite z-score amounted to 0.828 in the assay with Sam68 (KHDRBS1); 0.708 in assay [7]; 0.802 in [8]; 1.03 in assay [9]; 1.11 in assay [10]; 0.43 in assay [11]. The composite z-score in assay [12] turned out to be 0.731; in assay [13], 0.844; in [14], 0.683; in the assay with Lefty1, 0.9; in assay [16], 0.285. In addition, in assay [1], the composite Z-score is 0.342 (inactive). The z-score is 3.28 in assay [15] and -0.694 (inactive) in [17].
On to `Cc1ccc(S[C@]2(C(=O)NCCCN(C)C)CC(=O)N(Cc3cc(C(F)(F)F)cc(C(F)(F)F)c3)[C@@H]2c2ccc(CO)cc2)cc1`, for which the composite z-score in the assay with Albumin (Bos taurus) is 0.384; in assay [2], -0.149; in assay [3], -0.106; in [4] it was 0.874; in assay [5], 0.616; in [6] it was 0.357. In addition, the composite z-score was -0.427 in the assay with Sam68 (KHDRBS1); -0.869 in assay [7]; -0.949 in [8]; -0.237 in [9]; -0.817 in assay [10]; 0.145 in assay [11]. The composite z-score in assay [12] was -0.603; in [13], -0.802; in [14], -1.33; in the assay with Lefty1, -0.493; in assay [16], 0.0796. The composite Z-score in [1] is 0.624 (inactive). For the same compound, the z-score was 0.134 in assay [15] and -0.303 (inactive) in [17].
